Here are results for 36 molecules from PubChem BioAssay (NCI).

Structures are written as SMILES. This is part of a sample that, as a whole, favours compounds with a hit. Of some 83,000 tested, about 20% had one in any assay.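 Interpretation: 100, growth as untreated; towards 0, rising growth inhibition; 0, no net growth; 0 to -100, cell death. Compounds scoring below 10 were considered active.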 Values without a mark were called inactive. Activity calls are given as the source filed them.

This assay relates to KM12 colon. Description: NCI-60 one-dose screen, 48 h (100 = growth as untreated, 0 = no growth, -100 = all killed). Conditions: 10 µM unless noted.
As to `COc1ccc2c(c1)C(=O)/C(=C/c1cccc(OCC(=O)c3ccccc3)c1)CC2`, the growth is 91.5%.

As for `NC(=Nc1ccccc1)SCCCCSC(N)=Nc1ccccc1`, the growth is 94.2%.

Consider `CC/C(=C\c1ccc(N(C)C)cc1)c1ccncc1`, for which the growth is 20.4%.

For `CCOC(=O)c1cc(-c2cccnc2)nc2c(Cl)cc(Cl)cc12`, the growth was 102%.

`Clc1ccc(-n2cnc3c(Cl)ncnc32)cc1Cl`: the growth is 95%.

For the molecule `O=C(CSCC(=O)N/N=C/c1ccccc1O)N/N=C\c1ccccc1O`, the growth was 37.3%.

In the case of `COc1ccc(C(=O)COc2cccc(/C=C3\Oc4ccc5ccccc5c4C3=O)c2)cc1`, the growth was 97.9%.

As for `CC(=O)NC1(C(=O)O)CCCC1`, the growth is 119%.

Take `CCOC(=O)C1=NN(c2ccc(Cl)cc2)C2C3N(c4ccc(Cl)cc4)N=C(C(=O)OCC)N3c3ccccc3N12` (stereo unspecified): the growth is 103%.

Turning to `CC(=O)Oc1ccc(C23c4ccccc4C2(OC(C)=O)c2cc(OC(C)=O)ccc23)cc1` (stereo unspecified), the growth is 46.2%.

In the case of `COc1ccc(/C=C2\NC(=S)NC2=O)cc1`, the growth is 101%.

Regarding `O=C(/C=C/c1ccccc1)CC(c1ccccc1)N1CCOCC1` (stereo unspecified), the growth is -81% (active).

As for `CCn1c2ccccc2c2ccc(C(C)=O)cc21`, the growth is 115%.

For `Cc1ccc(C=C2C(Cl)=C(Cl)C(Cl)=C2Cl)cc1`, the growth is -79.6% (active).

As to `Cc1ccccc1NC(=O)c1cc2ccccc2cc1O`, the growth is 23.4%.

On to `c1ccc(-n2nnnc2-c2cccc3ccccc23)cc1`, for which the growth is 31.3%.

Consider `Nc1ccccc1-c1ccc([N+](=O)[O-])cc1`, for which the growth is 24.1%.

Regarding `c1cnc2ccc3ncccc3c2c1`, the growth is 110%.

For `CC(=O)n1c2ccccc2c2ccccc21`, the growth was 114%.

As to `CC1=CC(=O)C(C(C)=Nc2ccccc2Cl)C(=O)O1` (stereo unspecified), the growth was 108%.

For `COc1c(O)cc2oc3cc(O)c(CC=C(C)C)c(O)c3c(=O)c2c1C/C=C(\C)CCC=C(C)C`, the growth is 25%.

With `CCOC(=O)c1ccccc1OC(=O)NNc1ccccc1`, the growth is 55%.

Turning to `O=C(/C=C/c1cc2ccccc2[nH]c1=O)c1ccc(O)cc1`, the growth was -8.87% (active).

`COc1cc(/C=C2\COc3ccc(O)cc3C2=O)cc(OC)c1`: the growth was 17.4%.

Regarding `ClC1=C(Cl)C(Cl)=C(Cl)C1=C/C=C/c1ccccc1`, the growth is -77.8% (active).

In the case of `COc1cccc(CCC2C(=O)CCCC2=O)c1`, the growth was 106%.

For `CSc1ncc2ncn(C3OC(CO)C(O)C3O)c2n1` (stereo unspecified), the growth was 113%.

As for `CN(C)CCCN1c2nc3ccccc3cc2Sc2cc3ccccc3nc21`, the growth is -72.4% (active).

Regarding `Cc1c(C)c(N2C(=O)C=CC2=O)c(C)c(C)c1N1C(=O)C=CC1=O`, the growth was 119%.

In the case of `CC12CCC3C(CCC4CC(=O)/C(=C\O)CC43C)C1CCC(=O)O2` (stereo unspecified), the growth is 115%.

With `CC(C)C/C(=N\NC(=O)c1ccncc1)c1cc(Cl)ccc1O`, the growth is 25.8%.

Take `Cn1cnc([N+](=O)[O-])c1S(=O)(=O)Oc1ccc(Cl)cc1`: the growth is 84.9%.

For the molecule `O=C(N1CCC(CN=c2cc3n(-c4ccc(Cl)cc4)c4ccccc4nc-3cc2Nc2ccc(Cl)cc2)CC1)N1CC1`, the growth is -63.7% (active).

Turning to `CN1COc2ccc3ccccc3c2C1`, the growth is 105%.

Take `CCCCCCCC1(C)NC(=O)NC1=O` (stereo unspecified): the growth is 113%.

Take `CC(O)c1nc2c(c(=O)n(C)c(=O)n2C)n1C` (stereo unspecified): the growth is 113%.
